The list shows a part of the results. The true hit rate is not given.
Biological target: furin, P09958
Test: furin cleavage Z-score vs untreated control; higher = more cleavage, active = 3.5 or more, inactive = 1 or less, 8 variable residues between constant flanks
Protocol: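 Multiplexed peptide-cDNA fusion cleavage assay. 8-mer variable peptides flanked by constant Cys-Ala (N-term) and Ala-Gly-Asn-Ala-Ser-Ala-Ser-Ala (C-term) and conjugated to a cDNA oligonucleotide were bead-immobilised via the N-terminus. They were treated with purified furin at a 1:10 enzyme:substrate ratio in 50 mM HEPES pH 7.5, 1 mM CaCl2, 100 mM NaCl for 7.5, 15 or 30 min. Released cDNA was counted by next-generation sequencing, and log counts versus no-furin controls were lowess-adjusted and converted to robust Z-scores.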

furin, P09958, sequence (P09958 whole entry): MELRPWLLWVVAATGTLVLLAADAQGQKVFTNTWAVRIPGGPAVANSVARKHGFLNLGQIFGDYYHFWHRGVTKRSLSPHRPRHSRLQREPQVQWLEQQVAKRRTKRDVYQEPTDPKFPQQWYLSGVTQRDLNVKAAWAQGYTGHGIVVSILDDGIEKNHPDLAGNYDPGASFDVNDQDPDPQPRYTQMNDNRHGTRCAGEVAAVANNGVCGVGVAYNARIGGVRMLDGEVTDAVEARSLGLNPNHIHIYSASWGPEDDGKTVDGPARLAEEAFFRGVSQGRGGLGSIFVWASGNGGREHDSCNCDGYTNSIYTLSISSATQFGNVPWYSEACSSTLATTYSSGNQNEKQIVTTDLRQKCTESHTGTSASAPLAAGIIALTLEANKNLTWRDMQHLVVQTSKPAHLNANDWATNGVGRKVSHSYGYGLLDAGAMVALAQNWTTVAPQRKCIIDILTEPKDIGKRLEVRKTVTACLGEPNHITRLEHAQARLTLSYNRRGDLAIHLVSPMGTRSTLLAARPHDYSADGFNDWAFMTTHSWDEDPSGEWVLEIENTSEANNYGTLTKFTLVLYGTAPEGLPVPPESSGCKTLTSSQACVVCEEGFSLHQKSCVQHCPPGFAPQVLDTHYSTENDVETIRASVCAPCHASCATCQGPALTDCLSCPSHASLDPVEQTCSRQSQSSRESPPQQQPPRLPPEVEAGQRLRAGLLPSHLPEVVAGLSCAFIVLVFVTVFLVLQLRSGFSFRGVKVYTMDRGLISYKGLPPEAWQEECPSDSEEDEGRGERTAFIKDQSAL

Sequence	furin cleavage Z-score (7.5 min)	furin cleavage Z-score (15 min)	furin cleavage Z-score (30 min)
CAEMVTSTWVAGNASASA [HC2166]	-0.179 (inactive)	0.272 (inactive)	-0.181 (inactive)
CACSGGAYDIAGNASASA [HC813]	-0.539 (inactive)	-1.15 (inactive)	0.556 (inactive)
CAVVLLLFAGAGNASASA [HC347]	-2.22 (inactive)	0.376 (inactive)	-0.682 (inactive)
CALAARKRRQAGNASASA [FS-604]	12.2 (active)	12.1 (active)	10 (active)
CALLQTASRQAGNASASA [HC1028]	0.222 (inactive)	0.569 (inactive)	0.432 (inactive)
CALLARDRRQAGNASASA [FS-1025]	6.87 (active)	9.4 (active)	7.76 (active)
CALAALAAYCAGNASASA [HC994]	0.554 (inactive)	1.14	0.545 (inactive)
CALLADARVCAGNASASA [HC523]	0.91 (inactive)	-0.28 (inactive)	-1.13 (inactive)
CAPPRRKRRQAGNASASA [FS-71]	8.73 (active)	9.48 (active)	8.32 (active)
CAHGLSAFSLAGNASASA [HC1604]	0.973 (inactive)	0.919 (inactive)	1.37
CAVVYCSMSYAGNASASA [HC2029]	-0.409 (inactive)	-0.331 (inactive)	0.819 (inactive)
CASTEDLVNLAGNASASA [HC1098]	0.352 (inactive)	-0.11 (inactive)	-0.537 (inactive)
CAVVCCEMSYAGNASASA [HC113]	1.04	-0.157 (inactive)	2.06
CAAKQRGKRAAGNASASA [FS-578]	7.85 (active)	6.99 (active)	6.51 (active)
CAKGYRGKRAAGNASASA [FS-448]	9.98 (active)	9.64 (active)	8.26 (active)
CAEFKRCWKGAGNASASA [FS-2859]	-0.792 (inactive)	0.463 (inactive)	-0.89 (inactive)
CAPLPRPRRSAGNASASA [FS-473]	6.49 (active)	5.07 (active)	4.07 (active)
CAPRDRPRRSAGNASASA [FS-1384]	12.7 (active)	13.7 (active)	10.6 (active)
CAATPRPRRSAGNASASA [FS-980]	11.1 (active)	11.2 (active)	7.55 (active)
CALCARPRRSAGNASASA [FS-348]	10.1 (active)	10.4 (active)	9.44 (active)
CAQPPRPFRSAGNASASA [FS-704]	-0.352 (inactive)	1.58	-0.0165 (inactive)
CAEVVTDTWVAGNASASA [HC152]	-0.985 (inactive)	0.416 (inactive)	-1.25 (inactive)

Sequence	furin cleavage Z-score (7.5 min)	furin cleavage Z-score (15 min)	furin cleavage Z-score (30 min)
CATTPCHGSWAGNASASA [HC69]	1.47	0.142 (inactive)	1.5
CARLVRPRRSAGNASASA [FS-952]	13.4 (active)	14.2 (active)	10.3 (active)
CAGTWRPRRSAGNASASA [FS-660]	10.9 (active)	11.6 (active)	7.85 (active)
CAEVPCHRPAAGNASASA [HC2403]	-1.55 (inactive)	0.357 (inactive)	-0.33 (inactive)
CAEVWCHRPSAGNASASA [HC2348]	0.218 (inactive)	0.0316 (inactive)	0.64 (inactive)
CALIRLKPTLAGNASASA [HC966]	-1.19 (inactive)	-1.25 (inactive)	0.404 (inactive)
CAFQYSPGQRAGNASASA [HC1467]	-0.221 (inactive)	-0.464 (inactive)	-2.47 (inactive)
CARYQRRSRSAGNASASA [FS-1655]	7.45 (active)	7.54 (active)	8.29 (active)
CAYRRRPPRSAGNASASA [FS-111]	1.85	1.04	0.965 (inactive)
CAYRRRRSRSAGNASASA [FS-1296]	7.22 (active)	8.22 (active)	6.95 (active)
CAYDTRCFDSAGNASASA [HC1480]	-1.56 (inactive)	0.436 (inactive)	0.927 (inactive)
CAYRYRRRRSAGNASASA [FS-1440]	4.89 (active)	5.22 (active)	3.7 (active)
CAYRKRQCRSAGNASASA [FS-393]	5.64 (active)	5.62 (active)	3.16
CATTPISGSWAGNASASA [HC45]	-0.899 (inactive)	-0.739 (inactive)	-0.823 (inactive)
CASLPCSAHLAGNASASA [HC2485]	-0.663 (inactive)	0.376 (inactive)	0.512 (inactive)
CAMRECSQHLAGNASASA [HC1693]	-1.86 (inactive)	1.41	0.442 (inactive)
CASLEVVTSTAGNASASA [HC2277]	-0.584 (inactive)	-0.0293 (inactive)	0.688 (inactive)
CAYIPRILGPAGNASASA [FS-1875]	-0.849 (inactive)	-0.994 (inactive)	-2.27 (inactive)
CAEVVTSTSVAGNASASA [HC2237]	0.559 (inactive)	-1.07 (inactive)	-1.09 (inactive)
CATRKTSERSAGNASASA [HC185]	0.0798 (inactive)	1.75	1.32
CARYIRSERSAGNASASA [FS-1611]	6.49 (active)	8.32 (active)	8.42 (active)
CATTLCSGSWAGNASASA [HC1865]	-0.162 (inactive)	-0.533 (inactive)	0.486 (inactive)
